In all, about 5,900 compounds went through this assay and about 120 (2%) were called active. No stated cut-off is given here; in the data, active means percent response mostly above about 71% (no sharp cut-off); inactive means mostly below about 38%. Only a sample is shown.
These compounds were tested on MEKK2 (MAP3K2) mutant PB1 domain binding MEK5, human (assay: mutant MEKK2 PB1-MEK5 binding signal retest – biochemical, single concentration, multiplex bead flow cytometry, confirmation (AID 1893;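 further: higher means compound restores mutant binding toward wildtype level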)). Settings: Alexa488-MEK5 binding to MEKK2 mutant, at 10 µM, active compounds read high.

Percent response, inactive:
Clc1ccc(-c2nnc(SCc3nc4ccccc4s3)o2)cc1 -4%
COc1cc(Br)c(-c2sc(Nc3ccccc3)n[n+]2-c2ccccc2)cc1OC 14%
C/C(=N\NC(=O)CNC(=O)C(c1ccccc1)c1ccccc1)c1ccc(C)cc1 7%
CC(C)CC(=O)NC(=S)NCc1ccccc1 -3%
COc1ccc(S(=O)(=O)N2CN(CCc3ccc(OC)c(OC)c3)c3nc4ccccc4nc32)cc1 -4%
CN(C)CCCNC(=S)N1CCN(c2nc(-c3ccccc3)cs2)CC1 14%
Cc1ccc(N2C(=O)CC(N3CCSCC3)C2=O)c(C)c1 (stereo not drawn) 2%
CC(C)CC(=O)NC(=S)Nc1cc(C(=O)O)ccc1Cl -1%
O=C(NC1CCN(Cc2ccccc2)CC1)c1ccc(Oc2cc(Cl)cc(Cl)c2)o1 10%
CCCCNC(=O)N1CCCC(N(C)CCc2ccc(OC)c(OC)c2)C1 (stereo not drawn) -2%
C=CCN1C=C2C(=O)C(C)(OC(=O)CCc3ccccc3)C(=O)C=C2C=C1c1ccc(C#N)cc1 (stereo not drawn) -1%
O=C(NCCCN1CCCCCC1)c1ccc(N2CCCC2=O)cc1 38%
O=C(O)/C=C\C(=O)Nc1ccc(OCc2ccccc2)cc1 -4%
O=C(NCCCN1CCCCCC1)C1CC(=O)N(C2CCCC2)C1 (stereo not drawn) -29%
CCOC(=O)c1c(-c2ccccc2)csc1NC(=S)NC(=O)c1ccccc1 0%
O=C(O)CC(Cc1ccccc1)C(=O)Nc1ccc([N+](=O)[O-])cc1 (stereo not drawn) -3%
N=c1c2c(-c3ccccc3)c(-c3ccccc3)n(Cc3ccccc3)c2ncn1CCCO 21%
O=C(Nc1ccn(Cc2ccccc2)n1)c1cccc(F)c1 -3%
COc1cc2c(cc1OC)CN(C(=O)c1ccc(S(=O)(=O)N3CCCCCC3)cc1)CC2 -1%
O=C(CSc1ccc(-c2ccc(F)cc2)nn1)Nc1ccc2c(c1)OCCO2 4%
CCOC(=O)/C(C#N)=C/c1ccc(OCC(=O)Nc2ccccc2)c(OC)c1 1%
Cc1cccc(CN2CCC(CNC(=O)Nc3ccc(F)c(Cl)c3)CC2)c1 8%
C[N+](C)(C)CCNC(=O)c1c(O)c2c([nH]c1=O)CCCC2 -3%
Cc1nn(-c2ccccc2)c(C)c1NC(=O)CCl -2%
Cc1nc2cc(S(=O)(=O)C(F)(F)F)ccc2s1 -1%
Cc1c(-c2ccccc2)cn2c1-c1ccc(C)n1CC2 0%
CCCN(CCC)c1nc2c(C)cccn2c(=O)c1/C=C1/SC(=S)N(Cc2ccco2)C1=O -17%
O=C(O)c1cccnc1NC1CCCC1 13%
CCCc1nnc(SCC(=O)N2C(C)CCCC2C)n1CC (stereo not drawn) 10%
C/C=C/c1ccc(OCCCCN2CCC(C)CC2)c(OC)c1 4%
CNC(C)C#Cc1ccc2sc3cc(OC)c(OC)cc3c(=O)c2c1 (stereo not drawn) 16%
Cc1cc(C(=O)OCC(=O)N2c3ccccc3NC(=O)C2(C)C)c(C)n1-c1ccccc1 1%
Cc1ccc(NC(=O)COc2ccc(-n3ccnc3)cc2)cc1Cl 21%
Cc1ccc(C(=O)NC(=S)Nc2ccc3[nH]c(=O)[nH]c3c2)cc1C 4%
O=C1Nc2ccc(Br)cc2/C1=N/N=C/C1=C(N2CCOCC2)C(=C\c2ccccc2)/CC1 -20%
C#CCOCCOCCOCCNc1nc(N2CCN(C(=O)[C@H](CCCCN)n3cc([C@@H](N)C(C)CC)nn3)CC2)nc(N2CCN(C(=O)[C@H](Cc3ccc(O)cc3)n3cc([C@@H](N)C(C)CC)nn3)CC2)n1 (stereo partly drawn) 52%
COc1ccc(S(=O)(=O)Nc2ccc3oc(C)c(C(C)=O)c3c2)cc1 -3%
O=C(Cc1cccs1)N/N=C/c1ccc(OCc2ccccc2)cc1 3%
N#C/C(=C\C1=C(N2CCOCC2)C(=C\c2ccccc2)/CC1)C(=O)Nc1ccccc1F -38%
Cc1cc(C)nc(-n2ncc3c2CC(c2ccc(C(C)C)cc2)CC3=O)n1 (stereo not drawn) 0%
Cc1ccc(Nc2nc(CSc3nnc(-c4ccncc4)n3-c3ccccc3C)cs2)cc1 1%
COc1ccc(N2CCN(Cc3nnc(-c4ccccc4)o3)CC2)cc1 -5%
Cc1nc(N=C(N)N)nc2c(C)cccc12 10%
Cn1c(=NC(=O)CSCC(=O)N2CCOCC2)sc2ccccc21 -15%
Cc1cc(C)c(NC(=O)C[N+](C)(C)CC(O)COc2cccc3ccccc23)c(C)c1 (stereo not drawn) 35%
CCCCn1c(SCC(=O)NCCc2ccc(OC)c(OC)c2)nc2c1c(=O)n(C)c(=O)n2C 0%
CCOc1cc(C(=O)OCC(=O)Nc2cccc(C)c2)ccc1OCC(=O)N1CCOCC1 0%
COc1ccccc1N1CCN(CCCCOc2ccc(F)cc2)CC1 0%
Cc1ccc(S(=O)(=O)NC(=O)N2CCCC(C)(C)C2)cc1 -1%
O=C(O)c1cc(Cl)c(Cl)cc1C(=O)Nc1cccc2ncccc12 -2%
COc1ccc(-c2[nH]ncc2CN(C)Cc2c(C)n[nH]c2C)c(OC)c1 11%
CCN1CCN(c2nc(Nc3cc(OC)ccc3OC)nc(Nc3cc(OC)ccc3OC)n2)CC1 25%
C=CCn1c(=S)sc2c(=O)[nH]c(C)nc21 1%
O=C(NC1CCN(Cc2ccccc2)CC1)c1cc(Br)c(Br)[nH]1 18%
CC(=O)Nc1ccc(-c2nc3ccccc3o2)cc1 -2%
Cc1c(C#N)c2ncn(CC#N)c(=O)c2n1-c1ccccc1 -7%
O=C(NCC1CCCCC1)c1cc(S(=O)(=O)N2CCCCC2)ccc1N1CCOCC1 -16%
COc1cc(/C=C2\SC(=S)N(Nc3ncc(C(F)(F)F)cc3Cl)C2=O)cc(OC)c1OC -10%
COC(=O)C1=NN(c2ccccc2)C2C(=O)N(c3ccccc3OC)C(=O)C12 (stereo not drawn) -1%
CCOc1ccc(C(c2c(C)[nH][nH]c2=O)c2c(C)[nH][nH]c2=O)cc1OCC -3%
CCCn1c(=N)n(CC(=O)c2ccc(Cl)c(Cl)c2)c2ccccc21 33%
CN(C)CCCN(C(=O)c1ccc(S(=O)(=O)N2CCCc3ccccc32)cc1)c1nc2ccc(F)cc2s1 53%
C=C(C)C1CC=C(C)/C(=N\NC(=O)CNc2ccccc2OC)C1 (stereo not drawn) 10%
O=C(NCc1ccccc1Cl)NC(=O)c1csc([N+](=O)[O-])c1 1%
O=c1[nH]c(=S)[nH]c2[nH]c(=S)[nH]c12 -2%
CCN(CC)CCOCCOc1ccc(Cl)c2ccccc12 22%
COc1ccccc1NC(=S)N1CCN(c2ccc(F)cc2)CC1 -8%
c1ccc(CN2CCC(N=C3NN=C(c4ccc5c(c4)OCCO5)CS3)CC2)cc1 52%
COc1cc(-c2nnc(Cn3cc(C(F)(F)F)ccc3=O)o2)cc(OC)c1OC 1%
COC(=O)CCc1sc(Nc2ccc(Br)cc2)nc1-c1ccc(OC)cc1 9%
Cc1ccc2c(C)c(C(=O)N3CCN(c4ccncc4)CC3)oc2c1C 31%
CC1CN(C(=O)c2ccccc2NS(=O)(=O)c2cccc([N+](=O)[O-])c2)CC(C)O1 (stereo not drawn) 0%
COCC(C)NC(=O)COc1nncc2ccccc12 (stereo not drawn) -7%
CN(C)CC(O)COc1ccc(C(C)(C)c2ccc(OCC(O)CN(C)C)cc2)cc1 (stereo not drawn) 48%
CCOC(=O)c1sc2nc(C)nc(SCC(N)=O)c2c1C 5%
Cc1cccc(-c2ncc(CN3CCC(CO)(CCCc4ccccc4)CC3)cn2)c1 9%
CN1C(=O)/C(=C\c2ccc(-c3ccccc3)o2)SC1=S -31%
Cn1ccc(=Nc2ccc(NC(=O)c3ccc(N=c4ccn(C)c5ccc([N+](=O)[O-])cc45)cc3)cc2)cc1 28%
COC(=O)c1nc2n(n1)C(c1ccc([N+](=O)[O-])cc1)C(C(=O)Nc1ccc(Cl)cc1)=C(C)N2 (stereo not drawn) 2%
CN(CC(=O)Nc1cccc(F)c1)CC(=O)Nc1cccc([N+](=O)[O-])c1 -3%
CCCCN1C(=O)/C(=C(/C#N)C(N)=O)c2ccccc21 -2%
CC(=O)Nc1ccc(N2CCOCC2)c(C(=O)Nc2cccc(C)c2)c1 3%
COc1ccc(CC(=O)N2N=C(C)CC2(O)C(F)(F)F)cc1 (stereo not drawn) -3%
CC(C)c1ccc(C(=O)NCCCc2ccccc2)cc1 -5%
Cc1cccn2c(=O)c(/C=C3\SC(=S)N(CC(C)C)C3=O)c(NCCCOC(C)C)nc12 -25%
CCOC(=O)c1c(Cc2ccc(Cl)cc2)c[nH]c1C 0%
Cn1c2ccccc2c(=O)c2c(=O)n(Cc3ccco3)c(COc3ccccc3)nc21 -6%
COc1ccc(C(=O)C[n+]2ccc(C)cc2)cc1 6%
CCN(CC)CCCNC(=O)c1ccc2c(=O)n(Cc3ccc4c(c3)OCO4)c(=S)[nH]c2c1 7%
c1ccc(Nc2nc(N3CCOCC3)c3ccccc3n2)cc1 21%
O=C(O)/C(=C/c1cccnc1)NC(=O)c1ccccc1 1%
CCOC(=O)CN(C)S(=O)(=O)c1ccc(-c2cc(C(=O)OC)sc2C(F)(F)F)cc1 -3%
CC(C)C(=O)N1c2ccccc2NC2=C(C(=O)CCC2)C1c1ccc(N(C)C)cc1 (stereo not drawn) 10%

Source: PubChem BioAssay AID1893 (NMMLSC, 2009)
